Data from PubChem BioAssay (Tox21).
Values joined by “and” are separate entries in the source; they are usually repeats but may differ in a detail not shown here. Equal entries are not always repeated. Inconclusive results are not listed. Active and inactive are the calls of the source. Unless noted, calls come from the whole dose curve; as a rule, active = well fitted curve in the direction sought with a large enough effect in the repeat runs; inconclusive = weak or mixed curves; inactive = no such curve, though single readings can be large; an effect the other way counts as inactive or inconclusive.

Key:
[1] = target: Progesterone receptor (Homo sapiens) (UniProt P06401); experiment: qHTS assay to identify small molecule antagonists of the progesterone receptor (PR) signaling pathway (AID 1346795; active = well fitted inhibition curve with a large enough effect in the signal ratio in the repeat runs, not every such curve was filed as active; the % refers to the signal ratio; note: % is set by controls: 0 for no effect and ±100 for the full control effect)
Sequence of Progesterone receptor (Homo sapiens) (P06401 whole entry, looked up): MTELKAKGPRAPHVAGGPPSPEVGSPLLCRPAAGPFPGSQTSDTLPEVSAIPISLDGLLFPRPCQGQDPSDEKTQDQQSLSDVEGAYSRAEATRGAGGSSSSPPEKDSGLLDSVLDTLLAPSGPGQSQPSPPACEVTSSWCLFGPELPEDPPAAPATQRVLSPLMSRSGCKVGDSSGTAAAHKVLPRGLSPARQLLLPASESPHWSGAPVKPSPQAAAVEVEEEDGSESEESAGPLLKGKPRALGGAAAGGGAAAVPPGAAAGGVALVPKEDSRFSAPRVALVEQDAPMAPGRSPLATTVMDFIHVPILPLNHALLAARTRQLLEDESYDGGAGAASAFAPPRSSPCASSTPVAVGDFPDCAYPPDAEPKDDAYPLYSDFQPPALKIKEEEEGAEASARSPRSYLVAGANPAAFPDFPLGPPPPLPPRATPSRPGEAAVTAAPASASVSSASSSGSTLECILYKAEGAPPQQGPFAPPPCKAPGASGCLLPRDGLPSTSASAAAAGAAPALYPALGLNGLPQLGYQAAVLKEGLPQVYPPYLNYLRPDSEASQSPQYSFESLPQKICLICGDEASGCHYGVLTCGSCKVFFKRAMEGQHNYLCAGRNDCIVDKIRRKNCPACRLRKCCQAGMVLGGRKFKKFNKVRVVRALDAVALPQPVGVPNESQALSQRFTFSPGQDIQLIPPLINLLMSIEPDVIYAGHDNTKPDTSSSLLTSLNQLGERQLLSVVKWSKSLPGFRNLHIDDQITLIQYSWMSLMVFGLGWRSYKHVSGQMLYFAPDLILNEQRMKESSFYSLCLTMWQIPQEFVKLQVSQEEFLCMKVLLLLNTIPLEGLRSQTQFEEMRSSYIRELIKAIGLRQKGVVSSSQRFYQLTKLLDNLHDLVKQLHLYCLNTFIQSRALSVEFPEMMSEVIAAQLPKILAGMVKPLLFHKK
Method in brief: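 Screening used a GripTite HEK293T line with PR-responsive UAS-beta-lactamase. Cells were challenged with compound in the presence of 1 nM R5020 final for 16 hr at 37C; B/G FRET substrate, 2 hr room temperature, fluorescence.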

[2] = qHTS assay to identify small molecule antagonists of the progesterone receptor (PR) signaling pathway - cell viability counter screen (AID 1346798); note: series mostly up to about 92 µM; % is set by controls: 0 for no effect and ±100 for the full control effect; nearly all actives have a fitted effect of over 50% in size
Method in brief: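 Measures cytotoxicity in parallel with the PR antagonist reporter read: HEK293T PR-UAS-bla cells get compound and R5020 for 16 hr, and remaining viable cells are quantified by CellTiter-Glo luminescence.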

[3] = qHTS assay to identify small molecule antagonists of the TGF-beta/Smad signaling pathway - cell viability counter screen (AID 1346824); note: % is set by controls: 0 for no effect and ±100 for the full control effect; nearly all actives have a fitted effect of over 50% in size
Method in brief: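 Cytotoxicity counter-screen run in the same wells as the beta-lactamase Smad reporter read: CellTiter-Glo luminescence after 30 min at room temperature. HEK 293T SBE-bla cells had 5 hr compound exposure at 37 C with TGF-beta1 (0.25 ng/mL stock).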

[4] = qHTS assay to identify small molecule agonists of the TGF-beta/Smad signaling pathway - cell viability counter screen (AID 1346829); note: top concentration of the series differs between compounds; % is set by controls: 0 for no effect and ±100 for the full control effect; nearly all actives have a fitted effect of over 45% in size
Method in brief: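 After overnight seating at 37 C and 5% CO2, reporter cells got compounds for 5 hr and FRET substrate for 2 hr; cell viability then came from CellTiter-Glo luminescence.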

[5] = qHTS assay to identify small molecule agonists of the TGF-beta/Smad signaling pathway (AID 1346859; active = well fitted activation curve with a large enough effect in the signal ratio in the repeat runs, not every such curve was filed as active; the % refers to the signal ratio; note: series mostly up to about 77 µM; % is set by controls: 0 for no effect and ±100 for the full control effect)
Method in brief: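 Beta-lactamase reporter activity downstream of Smad binding elements was measured in stably transfected HEK 293T cells; compounds were incubated for 5 hr, substrate for 2 hr at room temperature.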

[6] = Caspase-3/7 induction in HepG2 cells by small molecules, qHTS assay (AID 1346978); note: % is set by controls: 0 for no effect and ±100 for the full control effect; nearly all actives have a fitted effect of over 15% in size
Method in brief: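 Caspase-3/7 induction was measured by Caspase-Glo 3/7 luminescence (30 min, room temperature) after a 17 hr compound exposure of wild-type HepG2 cells seeded at 2,000 per well and pre-incubated 5 hr.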

[7] = Caspase-3/7 induction in CHO-K1 cells by small molecules, qHTS assay (AID 1346980); note: % is set by controls: 0 for no effect and ±100 for the full control effect; nearly all actives have a fitted effect of over 15% in size
Method in brief: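 Luminescent Caspase-Glo 3/7 read (30min, room temperature) quantified apoptosis induction. Cells were wild-type CHO-K1, treated with compound for 17hr at 37 C and 5% CO2.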

[8] = Caspase-3/7 induction in HepG2 cells by small molecules, qHTS cell viability counter screen (AID 1346981); note: nearly all actives have a fitted effect of over 30% in size; note: potency is the fitted concentration of half-maximal effect
Method in brief: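 Wild-type HepG2 cells (2,000/well) were allowed to settle for 5 hr at 37 C, 5% CO2, then dosed with compounds in DMSO by pin transfer. After 16 hr at 37 C, CellTiter-Fluor was added and fluorescence read 1 hr later.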

[9] = target: Acetylcholinesterase (Homo sapiens) (UniProt P22303); experiment: Acetylcholinesterase (AChE) small molecule antagonists: colormetric cell-based qHTS assay (AID 1347395; calls by dose curve; note: nearly all actives have a fitted effect of over 30% in size; note: potency is the fitted concentration of half-maximal effect)
Sequence of Acetylcholinesterase (Homo sapiens) (P22303 whole entry, looked up): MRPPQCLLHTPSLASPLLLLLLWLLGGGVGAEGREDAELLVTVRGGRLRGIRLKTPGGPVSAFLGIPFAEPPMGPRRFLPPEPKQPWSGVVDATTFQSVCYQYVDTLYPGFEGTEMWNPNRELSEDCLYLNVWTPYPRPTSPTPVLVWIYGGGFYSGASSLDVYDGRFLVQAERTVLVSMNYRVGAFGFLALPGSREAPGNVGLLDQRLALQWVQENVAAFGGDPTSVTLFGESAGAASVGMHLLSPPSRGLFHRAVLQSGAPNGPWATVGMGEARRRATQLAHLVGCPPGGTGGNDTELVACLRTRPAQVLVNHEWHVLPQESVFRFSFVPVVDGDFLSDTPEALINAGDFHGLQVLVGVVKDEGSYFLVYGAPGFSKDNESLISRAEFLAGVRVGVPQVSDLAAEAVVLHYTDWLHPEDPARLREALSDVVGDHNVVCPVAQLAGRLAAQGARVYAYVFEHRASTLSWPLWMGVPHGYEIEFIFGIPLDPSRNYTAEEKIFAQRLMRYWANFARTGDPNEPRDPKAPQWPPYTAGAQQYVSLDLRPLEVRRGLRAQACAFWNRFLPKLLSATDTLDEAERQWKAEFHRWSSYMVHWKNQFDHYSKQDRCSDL
Method in brief: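 In this cell-based qHTS, attached SH-SY5Y cells were treated with test chemicals for 30 min, after which acetylthiocholine hydrolysis was followed by DTNB colour development over 90 min at 37 C.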

[10] = qHTS assay to identify small molecule agonists of the estrogen receptor alpha (ER-alpha) signaling pathway in the presence of an antagonist - cell viability counter screen (AID 1259386);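 note: cells exposed to compounds for 22 h at 37 °C before the viability read; nearly all actives have a fitted effect of over 30% in size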; note: potency is the fitted concentration of half-maximal effect
Method in brief: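 VM7Luc4E2 cells (endogenous full-length ER-alpha, 4×ERE-luciferase) were held 5 days in phenol red-free medium with 10% charcoal-stripped FBS, plated, then given 10.0nM ICI-182,780 and compounds at 15 concentrations for 22hr at 37C; viability read by CellTiter-Fluor fluorescence.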

[11] = target: Thyrotropin-releasing hormone receptor (Homo sapiens) (UniProt P34981); experiment: qHTS assay to identify small molecule antagonists of the thyrotropin-releasing hormone receptor (TRHR) signaling pathway (AID 1346877; active = well fitted inhibition curve with a large enough effect in the repeat runs, not every such curve was filed as active; note: series mostly up to about 51 µM; % is set by controls: 0 for no effect and ±100 for the full control effect)
Sequence of Thyrotropin-releasing hormone receptor (Homo sapiens) (P34981 whole entry, looked up): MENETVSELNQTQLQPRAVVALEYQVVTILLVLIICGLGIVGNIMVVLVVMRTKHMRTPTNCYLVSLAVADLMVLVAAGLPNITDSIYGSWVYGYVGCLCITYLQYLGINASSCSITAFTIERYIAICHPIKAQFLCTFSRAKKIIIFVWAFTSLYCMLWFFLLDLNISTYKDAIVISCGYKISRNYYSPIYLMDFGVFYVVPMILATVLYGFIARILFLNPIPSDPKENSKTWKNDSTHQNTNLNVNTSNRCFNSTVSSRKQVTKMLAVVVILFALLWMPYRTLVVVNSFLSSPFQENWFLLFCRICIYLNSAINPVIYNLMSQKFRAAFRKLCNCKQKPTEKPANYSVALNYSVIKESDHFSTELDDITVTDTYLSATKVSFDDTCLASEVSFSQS
Method in brief: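 TRHR-expressing HEK293 cells were seeded, cultured 18 h at 37 °C, then loaded with calcium dye for 2 h. Compounds were pre-incubated 5 min at room temperature before 1 nM TRH (final) was added, and kinetic fluorescence was recorded for 3 min.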

[12] = target: Thyrotropin-releasing hormone receptor (Homo sapiens) (UniProt P34981); experiment: qHTS assay to identify small molecule agonists of the thyrotropin-releasing hormone receptor (TRHR) signaling pathway (AID 1346891; calls by dose curve; note: series mostly up to about 58 µM; % is set by controls: 0 for no effect and ±100 for the full control effect)
Method in brief: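 Overnight-plated (18 h, 37 °C, 5% CO2) TRHR-Hek293 cells; 2 h calcium dye at 37 °C; compound in DMSO; 3-min kinetic fluorescence read.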

[13] = Human pregnane X receptor (PXR) small molecule agonists, qHTS cell viability counter screen (AID 1346977); note: % is set by controls: 0 for no effect and ±100 for the full control effect; nearly all actives have a fitted effect of over 50% in size
Method in brief: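 After a 5hr pre-incubation, PXR-Luc HepG2 cells received compounds plus positive control in DMSO and were kept 24hr at 37C. Cell viability was quantified by fluorescence from CellTiter-Fluor added for the final hour.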

[14] = target: Nuclear receptor subfamily 1 group I member 2 (Homo sapiens) (UniProt O75469); experiment: Human pregnane X receptor (PXR) small molecule agonists, qHTS assay (AID 1346982); note: nearly all actives have a fitted effect of over 35% in size; note: potency is the fitted concentration of half-maximal effect
Sequence of Nuclear receptor subfamily 1 group I member 2 (Homo sapiens) (O75469 whole entry, looked up): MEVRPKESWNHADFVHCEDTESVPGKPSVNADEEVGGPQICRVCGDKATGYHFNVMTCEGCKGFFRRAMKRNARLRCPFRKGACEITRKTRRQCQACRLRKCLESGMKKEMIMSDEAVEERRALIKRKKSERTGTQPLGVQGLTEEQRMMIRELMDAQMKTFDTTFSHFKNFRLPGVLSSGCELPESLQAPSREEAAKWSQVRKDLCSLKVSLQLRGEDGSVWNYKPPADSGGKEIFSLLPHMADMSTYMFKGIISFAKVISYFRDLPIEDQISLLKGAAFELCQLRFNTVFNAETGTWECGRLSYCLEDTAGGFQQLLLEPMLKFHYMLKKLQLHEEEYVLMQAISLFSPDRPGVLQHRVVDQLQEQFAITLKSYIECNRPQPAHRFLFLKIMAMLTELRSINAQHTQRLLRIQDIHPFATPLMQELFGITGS
Method in brief: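 PXR-Luc HepG2 cells (CYP3A4 promoter-driven luciferase) were seeded in medium with 5% charcoal-stripped FBS, left 5 hr at 37 C, then exposed to compounds in DMSO for 24 hr. Luminescence was read after ONE-Glo addition.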

[15] = target: Nuclear receptor subfamily 1 group I member 2 (Rattus norvegicus) (UniProt Q9R1A7); experiment: Rat pregnane X receptor (rPXR) activation by small molecules, qHTS assay (AID 1346983); conditions: rPXR luciferase reporter cells, One-Glo luminescence, 24 h; max activation: active compounds read high; note: % is set by controls: 0 for no effect and ±100 for the full control effect; nearly all actives have a fitted effect of over 20% in size
Sequence of Nuclear receptor subfamily 1 group I member 2 (Rattus norvegicus) (Q9R1A7 whole entry, looked up): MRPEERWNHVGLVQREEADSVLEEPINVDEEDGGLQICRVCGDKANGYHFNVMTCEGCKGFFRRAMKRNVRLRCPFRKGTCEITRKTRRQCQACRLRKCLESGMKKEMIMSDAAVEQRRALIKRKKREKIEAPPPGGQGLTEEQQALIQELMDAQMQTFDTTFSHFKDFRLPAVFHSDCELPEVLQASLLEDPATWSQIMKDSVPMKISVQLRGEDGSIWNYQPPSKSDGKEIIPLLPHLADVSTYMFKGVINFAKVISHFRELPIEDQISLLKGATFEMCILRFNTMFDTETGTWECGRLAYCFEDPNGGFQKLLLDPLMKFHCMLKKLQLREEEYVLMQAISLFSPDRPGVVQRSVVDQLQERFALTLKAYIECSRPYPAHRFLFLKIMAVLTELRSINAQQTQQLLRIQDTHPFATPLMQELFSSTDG
Method in brief: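 Luminescent readout (One-Glo luciferase, 30 min room temperature) followed 24 hr compound treatment at 37 C of rPXR cells plated 2,000 per well and preincubated 5hr; qHTS format with compounds delivered in DMSO.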

[16] = target: Nuclear receptor subfamily 1 group I member 2 (Homo sapiens) (UniProt O75469); experiment: Human pregnane X receptor (PXR) activation by small molecules, qHTS assay (AID 1346985); note: potency is the fitted concentration of half-maximal effect; nearly all actives have a fitted effect of over 40% in size
Method in brief: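 DPX-2 cells (HepG2 co-transfected with a PXR response element and a CYP3A4-promoter luciferase construct) were seeded at 2,000 per well, rested 5 hr at 37C, then exposed to DMSO-dissolved compounds for 24 hr. Activation was read as luciferase luminescence.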

[17] = target: Acetylcholinesterase (Homo sapiens) (UniProt P22303); experiment: Acetylcholinesterase (AChE) small molecule antagonists: enzyme-based qHTS assay (AID 1347397; calls by dose curve; note: % is set by controls: 0 for no effect and ±100 for the full control effect; nearly all actives have a fitted effect of over 55% in size); conditions: Potency: AChE enzyme activity inhibition
Method in brief: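 Absorbance-based detection of thiocholine with DTNB served as the read-out. Recombinant human AChE was exposed to compound for 30 min at RT before a 10 min RT incubation with acetylthiocholine.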

[18] = qHTS assay to identify small molecule agonists of the progesterone receptor (PR) signaling pathway - cell viability counter screen (AID 1346799; calls by dose curve; note: nearly all actives have a fitted effect of over 45% in size; note: potency is the fitted concentration of half-maximal effect)
Method in brief: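 Using the same plates as the PR reporter screen, HEK293T PR-UAS-bla cells received compounds for 16 hr at 37C and were then lysed with CellTiter-Glo; luminescence was read 30 min later at room temperature.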

[19] = Caspase-3/7 induction in CHO-K1 cells by small molecules, qHTS cell viability counter screen (AID 1346979); note: nearly all actives have a fitted effect of over 35% in size; note: potency is the fitted concentration of half-maximal effect
Method in brief: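 Multiplexed with Caspase-Glo 3/7 in CHO-K1 cells, this counter screen added CellTiter-Fluor after 16hr of compound exposure and recorded fluorescence 1hr later.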

[20] = target: Progesterone receptor (Homo sapiens) (UniProt P06401); experiment: qHTS assay to identify small molecule agonists of the progesterone receptor (PR) signaling pathway (AID 1346784; calls by dose curve; note: % is set by controls: 0 for no effect and ±100 for the full control effect; nearly all actives have a fitted effect of over 30% in size)
Method in brief: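 Seed PR-UAS-bla HEK 293T cells (2% charcoal-stripped FBS), incubate 6 hr at 37C; add compounds in DMSO, 16 hr at 37C; add LiveBLAzer B/G substrate, 2 hr RT; read fluorescence intensity.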

CN(C)c1ccc(N(C)C)cc1
active: Potency [9] 40 µM
inactive: Potency [1] | Potency [2] | Potency [3] | Potency [4] | outcome [5] | Potency [6] | Potency [7] | Potency [8]

CCC(COC(=O)c1cc(OC)c(OC)c(OC)c1)(c1ccccc1)N(C)C (stereo not given)
active: Potency [14] 29.8 µM | Potency [16] 25.1 µM
inactive: Potency [10] | Potency [3] | Potency [4] | outcome [5] | Potency [11] | Potency [12] | Potency [13] | Potency [6] | Potency [7] | Potency [8] | max activation [15] -1.12% | Potency [9] | Potency [17]

CN(N=O)c1ccc([N+](=O)[O-])cc1
active: Potency [9] 63.3 µM
inactive: Potency [1] | Potency [2] | Potency [18] | Potency [3] | Potency [4] | outcome [5] | Potency [11] | Potency [12] | Potency [13] | Potency [6] | Potency [19] | Potency [7] | Potency [8] | Potency [14] | Potency [17]

O=[N+]([O-])c1cc(C(F)(F)F)cc([N+](=O)[O-])c1Cl
active: Potency [10] 30.8 µM | Potency [18] 13.7 µM | Potency [19] 68.9 µM | Potency [8] 61.4 µM
inactive: Potency [3] | Potency [4] | outcome [5] | Potency [11] | Potency [12] | Potency [6] | Potency [7] | Potency [9] | Potency [17]

[CH3][Sn]([CH3])([Cl])[Cl]
active: Potency [19] 31.1 µM and 54.5 µM
inactive: Potency [20] | Potency [2] | Potency [18] | Potency [3] | Potency [4] | outcome [5] | Potency [11] | Potency [12] | Potency [13] | Potency [6] | Potency [7] | Potency [8] | Potency [14] | Potency [9] | Potency [17]

COc1cc(CC(C)N)cc2c1OCO2 (stereo not given)
inactive: Potency [20] | Potency [2] | Potency [18] | Potency [3] | Potency [4] | outcome [5] | Potency [12] | Potency [13] | Potency [6] | Potency [19] | Potency [7] | Potency [8] | Potency [14] | Potency [9] | Potency [17]

COc1ccc(-c2ccccc2)cc1NNC(=O)OC(C)C
active: Potency [14] 71.5 µM
inactive: Potency [3] | Potency [4] | outcome [5] | Potency [11] | Potency [12] | Potency [6] | Potency [7] | Potency [9] | Potency [17]

Clc1ccc(C2(Cn3cncn3)CC(Br)CO2)c(Cl)c1 (stereo not given)
inactive: Potency [3] | Potency [4] | outcome [5] | Potency [6] | Potency [7] | Potency [9] | Potency [17]
active: Potency [14] 24.2 µM

N#C/C(N)=C(/N)C#N
inactive: Potency [10] | Potency [18] | Potency [3] | Potency [4] | outcome [5] | Potency [11] | Potency [12] | Potency [13] | Potency [6] | Potency [19] | Potency [7] | Potency [8] | Potency [14] | Potency [9] | Potency [17]

COC(=O)C(Br)CBr (stereo not given)
inactive: Potency [10] | Potency [18] | Potency [3] | Potency [4] | outcome [5] | Potency [11] | Potency [12] | Potency [13] | Potency [6] | Potency [19] | Potency [7] | Potency [8] | Potency [14] | Potency [9] | Potency [17]

O=C=Nc1ccc(Cl)cc1
inactive: Potency [10] | Potency [3] | Potency [4] | outcome [5] | Potency [12] | Potency [13] | Potency [6] | Potency [19] | Potency [7] | Potency [8] | Potency [9] | Potency [17]
active: Potency [14] 1.54 µM
